For 36 molecules, remaining NAD, luciferase signal and z-score results are on record in PubChem BioAssay.

Structures are written as SMILES. Several values for one entry are separate records, joined by “and”; a condition that tells them apart may be missing. Identical values can stand only once. A number with no mark means an inactive call.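 How the source made its calls, unless noted: active means z-score of at least 1.8 in each of two replicates, scored against plate mean and spread of sample wells; inactive means the rest.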

In the first experiment the target is NAD(+) hydrolase SARM1 (Homo sapiens) (UniProt Q6SZW1). In words: SARM1 TIR NADase inhibitors, cell lysate, NAD-Glo luminescence (AID 1508614;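 active means compound whose remaining NAD level is above about 45 nM, limit read from the data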;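 further: higher remaining NAD means stronger inhibition of SARM1 NADase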). The settings on record: SAM-TIR HEK293T lysate NADase, at 1 µM, hits give high values.
NAD(+) hydrolase SARM1 (Homo sapiens), sequence (Q6SZW1 whole entry, looked up): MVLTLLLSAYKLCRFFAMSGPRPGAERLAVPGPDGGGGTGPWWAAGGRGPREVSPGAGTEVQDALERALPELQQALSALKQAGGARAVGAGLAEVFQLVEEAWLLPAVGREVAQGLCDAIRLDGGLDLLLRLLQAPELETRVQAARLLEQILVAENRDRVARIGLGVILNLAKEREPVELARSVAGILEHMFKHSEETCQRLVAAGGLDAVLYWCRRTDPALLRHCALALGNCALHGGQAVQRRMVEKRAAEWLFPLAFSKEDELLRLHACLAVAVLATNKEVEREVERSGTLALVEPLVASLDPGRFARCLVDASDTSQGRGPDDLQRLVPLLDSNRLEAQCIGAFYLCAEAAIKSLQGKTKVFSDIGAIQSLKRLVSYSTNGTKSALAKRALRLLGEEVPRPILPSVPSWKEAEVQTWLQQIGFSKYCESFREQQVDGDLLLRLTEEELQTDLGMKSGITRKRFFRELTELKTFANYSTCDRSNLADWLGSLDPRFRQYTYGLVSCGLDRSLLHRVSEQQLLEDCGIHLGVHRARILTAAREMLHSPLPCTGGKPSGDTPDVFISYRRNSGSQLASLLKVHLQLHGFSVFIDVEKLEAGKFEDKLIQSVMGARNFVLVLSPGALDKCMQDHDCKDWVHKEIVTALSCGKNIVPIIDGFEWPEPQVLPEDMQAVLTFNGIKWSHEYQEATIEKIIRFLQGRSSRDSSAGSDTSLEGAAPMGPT
Regarding `Cc1cccc(C)c1NC(=O)CN1CCCC1=O`, the remaining NAD was 10 nM.
Still for that read-out and setting: as for `CC(O)CN1CCN(CC(=O)[O-])CCN(CC(=O)[O-])CCN(CC(=O)[O-])CC1.[Gd+3]` (stereo not given), the figure is 10 nM.
On the same count and under the same terms, with `CC(C)c1c(CN(C)C(C)Cc2ccccc2)n(C)n(-c2ccccc2)c1=O` (stereo not given) the figure was 10 nM.
On the same count and under the same terms, with `O=[N+]([O-])c1ccc([As](=O)(O)O)cc1` the figure was 10 nM; with `COP(=O)(OC)OC=C(Cl)Cl`, 10 nM.
Regarding `COc1ccc(CN2CCNCC2)c(OC)c1OC`, the remaining NAD is 10 nM.
Consider `COP(=O)(OC)C(O)C(Cl)(Cl)Cl` (stereo not given), for which the remaining NAD is 10 nM.
As to `O=c1n(Cl)c(=O)n(Cl)c(=O)n1Cl`, the remaining NAD is 10 nM.
The same measure, in the same setting: as for `CCOC(=O)CC(SP(=S)(OC)OC)C(=O)OCC` (stereo not given), the figure is 10 nM; as for `C[C@]12CC[C@H](O)CC1=CC[C@@H]1[C@@H]2CC[C@]2(C)C(=O)CC[C@@H]12`, 10 nM.
Same read-out and setting: with `O=C(O)Cc1ccccc1` the figure was 10 nM; with `NCC1(CC(=O)O)CCCCC1`, 10 nM; with `CNCC(=O)c1ccc(O)c(O)c1`, 10 nM.
For `C[N+]1(C)[C@@H]2CC[C@H]1CC(OC(=O)C(CO)c1ccccc1)C2` (stereo not given in full), the remaining NAD was 10 nM.
On the same count and under the same terms, as for `O=C(NC(=O)c1c(F)cccc1F)Nc1cc(Cl)c(OC(F)(F)C(F)C(F)(F)F)cc1Cl` (stereo not given), the figure is 10 nM.

The target of another experiment is Mitogen-activated protein kinase 7 (Homo sapiens) (UniProt Q13164). In words: ERK5 transactivation activators in reporter cells, primary screen, cell-based, HTS (AID 1508626;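 active means luciferase signal above three times the same-plate solvent-only control wells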;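 further: luciferase driven by Gal4-ERK5 fusion binding five Gal4 sites before minimal TATA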). Particulars: HeLa Gal4-ERK5 transactivation, 18 h, at 5 µM, hits give high values.
Mitogen-activated protein kinase 7 (Homo sapiens), sequence (Q13164 whole entry, looked up, the tested form may be a part): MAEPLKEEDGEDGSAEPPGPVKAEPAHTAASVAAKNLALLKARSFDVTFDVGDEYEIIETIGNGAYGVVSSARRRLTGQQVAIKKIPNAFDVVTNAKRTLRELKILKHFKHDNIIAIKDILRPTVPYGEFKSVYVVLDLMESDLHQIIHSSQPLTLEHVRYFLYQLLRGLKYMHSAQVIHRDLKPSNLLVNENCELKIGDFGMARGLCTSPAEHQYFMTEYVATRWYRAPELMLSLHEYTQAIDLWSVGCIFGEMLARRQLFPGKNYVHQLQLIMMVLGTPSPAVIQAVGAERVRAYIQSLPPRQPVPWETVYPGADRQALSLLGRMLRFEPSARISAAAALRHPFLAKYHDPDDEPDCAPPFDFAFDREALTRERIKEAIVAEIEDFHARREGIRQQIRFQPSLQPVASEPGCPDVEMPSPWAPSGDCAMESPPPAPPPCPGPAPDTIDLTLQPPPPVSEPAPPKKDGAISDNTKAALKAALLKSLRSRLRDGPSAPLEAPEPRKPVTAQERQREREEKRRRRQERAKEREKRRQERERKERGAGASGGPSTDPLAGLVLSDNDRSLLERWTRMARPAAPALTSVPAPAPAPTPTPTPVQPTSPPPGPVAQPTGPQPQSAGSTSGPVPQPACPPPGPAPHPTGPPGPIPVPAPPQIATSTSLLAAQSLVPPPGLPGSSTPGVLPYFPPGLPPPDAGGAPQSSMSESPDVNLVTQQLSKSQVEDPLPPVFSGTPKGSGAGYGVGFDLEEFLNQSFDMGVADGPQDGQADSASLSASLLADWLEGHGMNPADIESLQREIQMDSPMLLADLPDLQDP
Turning to `COP(=O)(OC)OC=C(Cl)Cl`, the luciferase signal is 84 AU.
The same measure, in the same setting: as for `CCOC(=O)CC(SP(=S)(OC)OC)C(=O)OCC` (stereo not given), the figure is 52 AU.
With `C[C@]12CC[C@H](O)CC1=CC[C@@H]1[C@@H]2CC[C@]2(C)C(=O)CC[C@@H]12`, the luciferase signal is 48 AU.
Still for that read-out and setting: with `NCC1(CC(=O)O)CCCCC1` the figure was 76 AU; with `C[N+]1(C)[C@@H]2CC[C@H]1CC(OC(=O)C(CO)c1ccccc1)C2` (stereo not given in full), 60 AU.

System in the next experiment: not listed separately
The experiment is described as follows: viability rescue of complex I mutant cybrids, primary screen, cell-based, galactose medium, ATP luminescence (AID 1645843).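 Further: positive z means more ATP and so rescue of galactose-driven cybrid death.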 The settings on record: complex I mutant cybrid cells, 72 h, hits give high values.
In the case of `Cc1cccc(C)c1NC(=O)CN1CCCC1=O`, the z-score was 0.43.
On the same count and under the same terms, as for `CC(=O)[C@H]1CC[C@H]2[C@@H]3CC[C@H]4C[C@H](O)CC[C@]4(C)[C@H]3C(=O)C[C@]12C`, the figure is -0.315; as for `CCCN1CCC[C@@H]2Cc3nc(N)ncc3C[C@H]21`, 0.925.
Same read-out and setting: as for `Cn1c(CCCC(=O)O)nc2cc(N(CCCl)CCCl)ccc21`, the figure is 0.31.
For `FC(F)(F)c1cccc(C2=CCN(CCc3ccc4ccccc4c3)CC2)c1`, the z-score was -0.615.
For the molecule `Cc1ncsc1CCCl`, the z-score was 0.7 and 0.075.
As for `C=CCN1C[C@H](C)N([C@H](c2ccc(C(=O)N(CC)CC)cc2)c2cccc(OC)c2)C[C@H]1C`, the z-score was 0.105.
For `CCCCc1ccc(C(=O)O)nc1`, the z-score was 0.395.
Still for that read-out and setting: as for `Cc1ccc(S(=O)(=O)N[C@@H](CCCCN)C(=O)CCl)cc1`, the figure is -0.59.
Same read-out and setting: as for `c1ccc(C2CC2)c(OCC2=NCCN2)c1`, the figure is -0.075 and 0.06 and 0.195; as for `Fc1ccc(C(OCCN2CCN(CCCc3ccccc3)CC2)c2ccc(F)cc2)cc1`, -1.03 and -1.23; as for `CC[N+](CC)(CC)CC`, 0.685.
As for `C[C@]12CC[C@H](O)CC1=CC[C@@H]1[C@@H]2CC[C@]2(C)C(=O)CC[C@@H]12`, the z-score is -0.16.
On to `O=C(O)Cc1ccccc1`, for which the z-score was 0.455.
Turning to `CC(C)(C)OC(=O)c1ncn2c1[C@@H]1CCCN1C(=O)c1c(Br)cccc1-2`, the z-score is -0.115.
On the same count and under the same terms, with `NCC1(CC(=O)O)CCCCC1` the figure was 0.26 and 0.88.
On the same count and under the same terms, with `Cc1nnc2n1-c1sc(CCC(=O)N3CCOCC3)cc1C(c1ccccc1Cl)=NC2` the figure was -0.365.
Same read-out and setting: with `CCCC[N+]1(C)[C@@H]2CC(OC(=O)[C@H](CO)c3ccccc3)C[C@H]1[C@@H]1O[C@@H]12` (stereo not given in full) the figure was 0.285; with `Clc1cccc(SC2CCNCC2)n1`, -0.34.
As to `CC(C)NCC(O)c1ccc(N)c(C#N)c1` (stereo not given), the z-score is 0.17 and 0.505.
As to `CN1C[C@@H](NS(=O)(=O)N(C)C)C[C@@H]2c3cccc4c3c(cn4C)C[C@H]21`, the z-score was 0.405.
With `O=C1NCN(c2ccccc2)C12CCN(CC1COc3ccccc3O1)CC2` (stereo not given), the z-score is 0.48 and 0.105 and 0.78.
For the molecule `COc1ccc(C(=O)c2c(C)n(CCN3CCOCC3)c3ccccc23)cc1`, the z-score was 0.375.
Still for that read-out and setting: with `N#CC(C#N)=Cc1ccc(O)c(O)c1` the figure was -0.735 and -0.66.
The same measure, in the same setting: as for `O=C(O)c1ccc2[nH]cc(CCCCN3CC=C(c4ccccc4)CC3)c2c1`, the figure is -0.035.
